About 1,100 (1.7%) of roughly 63,000 compounds were called active. Rule as the data show it: active = cytotoxicity above about 50%; inactive = the rest. Many of the other results were omitted from the sample, so actives are more common in it than they were. Measured potencies and affinities stand elsewhere.
Assay: cytotoxicity in HPDE-C7 cells, cell-based, fluorescence, HTS (AID 430);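 also: cells exposed to compound for 48 hours before viability readout; 0% = vehicle and 100% = reference cytotoxic drug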
Settings: HPDE-C7 pancreatic duct cells viability, at 10 µM, hits give high values

SMILES | cytotoxicity
O=C(Nc1nc(-c2cccs2)cs1)c1ccc(S(=O)(=O)N2CCCCC2)cc1 | -6.2% (inactive)
CC(C(=O)Nc1sccc1C(N)=O)N1C(=O)C2CC=CCC2C1=O (centres undefined) | -1.9% (inactive)
c1ccc2c(c1)[nH]c1c(N3CCC4(CC3)OCCO4)ncnc12 | -10.6% (inactive)
Cc1cc(NC(=O)COC(=O)C(Nc2ccc(C(F)(F)F)cc2Cl)C(C)C)no1 (centres undefined) | 54.8% (active)
CCOC(=O)c1cccc(NC(=O)c2cnc3ccccc3n2)c1 | 0.8% (inactive)
Cc1cc(N2CCN(C(=O)c3ccco3)CC2)n2nc(C)c(-c3ccccc3)c2n1 | 7.9% (inactive)
C/C(=N\O)c1c(C)c2ccccc2n1C | -0.6% (inactive)
N#Cc1ccccc1Cn1c(=O)n(Cc2ccc(C(=O)NCc3ccco3)cc2)c(=O)c2ccccc21 | 7.9% (inactive)
CCc1oc2ccccc2c1C(=O)CCN1CCCCC1 | -17.7% (inactive)
Cc1cccc(N2CCN(C(=O)Cc3c(C(=O)O)[nH]c4ccc(Cl)cc34)CC2)c1C | 76.3% (active)
CC(=O)Nc1ccc(S(=O)(=O)N2CCN(c3cc(C)ccc3C)CC2)cc1 | 7.6% (inactive)
CCN(CC)CCN1C(=O)C(=O)/C(=C(/O)c2cnn(-c3ccccc3)c2C)C1c1cccnc1 (centres undefined) | 0.2% (inactive)
CCCC(=O)n1nc(-c2ccc(OC)cc2)nc1N | 11.5% (inactive)
C=CCOc1nc2c(c(=O)n(C)c(=O)n2C)n1Cc1ccc(Cl)cc1Cl | -22.3% (inactive)
Cc1nnc(SCc2ccc(Cl)cc2)n1CC1CCCO1 (centres undefined) | 2.4% (inactive)
COc1ccc(C(=O)Nc2nnc(-c3ccccc3)o2)cc1OC | -9.5% (inactive)
COc1ccc(N2C(=O)CCC(C(=O)c3ccccc3)=C2C)cc1 | -2.2% (inactive)
CC1(C)CC(=O)C=C(Nc2ccccc2F)C1 | 1.2% (inactive)
Cc1sc2ncnc(Sc3nnnn3-c3ccccc3)c2c1C | 71% (active)
O=c1oc(-c2cccs2)nc2sc3c(c12)CCCCC3 | 52% (active)
COc1ccc(C(=O)NCC(C)CN(C)C)cc1 (centres undefined) | -2.3% (inactive)
O=C(c1ccc(Br)o1)N1CCN(Cc2ccc3c(c2)OCO3)CC1 | -8.7% (inactive)
Oc1ccc(Nc2nc(N3CCCC3)c3ccccc3n2)cc1 | 73.1% (active)
Cc1cc2c(c(=O)n1CCN(C)C)C(c1ccc(Cl)cc1)C(C#N)=C(N)O2 (centres undefined) | -13.8% (inactive)

SMILES | cytotoxicity
CC(C)CCn1c(=O)c2ccccc2n2c(CN(C)Cc3ccccc3)nnc12 | -12.8% (inactive)
CN(C)CCCN1c2ccccc2Sc2ccccc21 | 13.7% (inactive)
CCc1cc(=O)oc2cc(OC(C)C(=O)O)c(Cl)cc12 (centres undefined) | 1.5% (inactive)
Cc1ccccc1Cn1c(=O)n(CCCC(=O)NCc2ccco2)c(=O)c2ccccc21 | -24.1% (inactive)
Cc1nc(Sc2nnnn2C)c2c3c(sc2n1)CCC3 | 76.2% (active)
CCOC(=O)N1CCN(C(=O)c2cn(C)c(=O)c3c2c2ccccc2n3C)CC1 | -11.5% (inactive)
Cc1oc(C(=O)O)cc1CSc1nnc(-c2ccccc2)n1C | -2.3% (inactive)
N#CC1=C2SCN(Cc3ccccc3)CN2C(=O)CC1c1cccs1 (centres undefined) | -17.2% (inactive)
COc1ccc(C2CC(=O)c3cnc(NC(=O)c4cc(OC)cc(OC)c4)nc3C2)cc1 (centres undefined) | -16.4% (inactive)
CSC1=C(C#N)C2(CCCC2)C(C#N)=C(N)N1 | 22.6% (inactive)
COc1ccc(CCNC(=O)CN2C(=O)c3ccccc3S2(=O)=O)cc1OC | 0.7% (inactive)
CCc1ccc(-c2nc(CN3CCC(C(=O)N4CCN(c5ccccn5)CC4)CC3)c(C)o2)cc1 | 26.2% (inactive)
Cc1cc(NC(=O)COC(=O)CSCc2ccc(Cl)c(Cl)c2)no1 | -5.6% (inactive)
O=C(Nc1ccccc1N1CCN(C(=O)c2ccccc2)CC1)c1cc2ccccc2o1 | -8.3% (inactive)
O=C(CCCOc1ccc(Cl)cc1)N1CCOCC1 | -10.1% (inactive)
CC(C)N1CC(C(=O)Nc2nc3ccccc3s2)CC1=O (centres undefined) | -0.4% (inactive)
CC12CN3CC(C)(CN(C1)C3c1cc3ccccc3[nH]1)C2=O (centres undefined) | 14.8% (inactive)
CC1(C)Cc2c(sc3c2c(=N)n(Cc2ccco2)c(=O)n3Cc2ccc(F)cc2)CO1 | 5.6% (inactive)
CCOc1ccc2nc(NC(=O)CN3CCC(n4nnc5cc(F)ccc54)CC3)sc2c1 | 55.7% (active)
COc1ccc(CN2CN(C(C)C)CSC2=S)cc1 | 50.5% (active)
COCCn1c(N)c(C(=O)NCc2cccs2)c2nc3ccccc3nc21 | -11.2% (inactive)
O=C1[C@H]2[C@@H](C(=O)N1c1cc(Cl)cc(Cl)c1)[C@]1(C(=O)Nc3ccccc31)N1CCC[C@@H]21 | -1.8% (inactive)
CCCC(=O)c1ccc(N2CCN(C(=O)c3ccc(Br)cc3)CC2)c(F)c1 | -6.3% (inactive)
Cc1cc(C)cc(OCc2nnc(SCC(=O)c3ccc(Br)cc3)o2)c1 | -22.5% (inactive)

SMILES | cytotoxicity
N#Cc1c(-c2ccccc2)nc(SCc2nc(N)nc(N3CCCCC3)n2)[nH]c1=O | 9.2% (inactive)
COc1ccccc1N1CCN(C(=O)c2ccc(CS(=O)(=O)c3ccccc3OC)o2)CC1 | -8.2% (inactive)
COc1ccc(CNC(=O)C2CC(c3ccc(F)cc3)=NO2)cc1 (centres undefined) | 1% (inactive)
Cc1noc(C(=O)N2CCN(c3ccc(F)cc3)CC2)c1Cl | -11.2% (inactive)
CCc1[nH]nc2c1C(c1cccnc1)C(C#N)=C(N)O2 (centres undefined) | 4.9% (inactive)
Cc1c(C)n(CC(O)CN2CCOCC2)c2ccccc12 (centres undefined) | -0.4% (inactive)
CCOC(=O)c1[nH]c(C)c(C(=O)NCc2ccccn2)c1C | -28.2% (inactive)
CCOC(=O)N1CCN(C(=O)CSc2nnc(Cc3cccn3C)n2CCc2ccccc2)CC1 | -10.2% (inactive)
COc1ccc2nc(-c3ccccc3)[nH]c2c1 | -3.7% (inactive)
CC(C)c1nc(SCc2ccccn2)c2c(=O)n(C)c(=O)n(C)c2n1 | -2% (inactive)
N#CC1=C(SCC(=O)NC2CC2)NC(=O)C(C#N)C12CCCCC2 (centres undefined) | -13.2% (inactive)
CC(=O)Nc1ccc(S(=O)(=O)NCC(C)NS(=O)(=O)c2ccc(NC(C)=O)cc2)cc1 (centres undefined) | -20% (inactive)
O=C(CCn1c(=O)[nH]c2ccccc2c1=O)N1CCN(c2cccc(C(F)(F)F)c2)CC1 | -11.5% (inactive)
CCOc1ccc2ccccc2c1C(=O)N1CCN(c2ccccc2)CC1 | 50.5% (active)
COc1cccc(-c2nc(N3CCCCC3C)c3ccccc3n2)c1O (centres undefined) | 53% (active)
CCOc1nc(-c2ccccc2)ccc1-c1noc(-c2cccnc2)n1 | -30.6% (inactive)
N#Cc1nc(COc2ccc(-c3ccccc3)cc2)oc1NCc1cccnc1 | 61.9% (active)
O=C(CCN1CCN(c2ccccc2F)CC1)Nc1ccccc1F | -8.5% (inactive)
COc1ccccc1N1C(=O)C2C3C=CC(C3)C2C1=O (centres undefined) | -6% (inactive)
Cc1ccc2nc(NC3=NCN(Cc4ccc5c(c4)OCO5)CN3)nc(C)c2c1 | 8.3% (inactive)
CCN(CC)CCNC(=O)Cn1nc(Cc2ccccc2)c2ccccc2c1=O | -4.7% (inactive)
Cc1nnc2n(Cc3ccccc3)c(=O)c3c4c(sc3n12)CN(Cc1ccccc1)CC4 | 11.3% (inactive)
O=S1(=O)C=C(Sc2nc3ccccc3s2)c2ccccc21 | 109% (active)
COC(=O)c1c(NC(=O)c2ccc(Br)s2)sc2c1CCC2 | 53.5% (active)

SMILES | cytotoxicity
O=C(O)CCC(=O)N1CCc2cc(S(=O)(=O)N3CCN(c4ccc(F)cc4)CC3)ccc21 | 3.1% (inactive)
CCOc1ccccc1NC(=O)CCn1c(=O)oc2ccccc21 | 0.7% (inactive)
COCCSc1ccccc1C(=O)Nc1nncs1 | -5.4% (inactive)
CCn1c(C(C)NC(=O)c2ccc(OC)c(OC)c2)nc2ccccc21 (centres undefined) | 5.7% (inactive)
CCCCn1c(NC(C)=O)c(C#N)c2nc3ccccc3nc21 | -2.1% (inactive)
O=C(CSc1nnnn1-c1ccccc1)CSc1nnnn1-c1ccccc1 | -2.1% (inactive)
CCn1c(SCC(=O)N2CCCCC2)nnc1-c1ccc(S(=O)(=O)N2CCN(C)CC2)cc1 | -22% (inactive)
c1ccc(-c2cn3nc(-c4ccccc4)sc3n2)cc1 | -10.8% (inactive)
O=C(CSc1nc(O)cc(=O)[nH]1)N1CCCc2ccccc21 | 2.5% (inactive)
CCOc1ccc(-c2[nH]ncc2Oc2cccc(OC)c2)c(O)c1 | 55.5% (active)
CC1=Nn2c(nnc2-c2n[nH]c3c2CCC3)SC1 | -3.7% (inactive)
CC(Oc1ccc(Cl)cc1Cl)C(=O)Nc1ccncc1 (centres undefined) | -0.5% (inactive)
N#CC1=C(N)NC(SCc2ccccc2)=C(C#N)C12CCCCC2 | 72.2% (active)
COc1ccccc1-c1cc(C(=O)NCc2ccc(Cl)cc2)no1 | -15.3% (inactive)
Cn1c(OCc2cccnc2)nc2c1c(=O)n(Cc1ccc(Cl)cc1)c(=O)n2C | 44% (inactive)
Cc1nn(-c2ccccc2)c(OC(=O)c2cccs2)c1S(=O)(=O)c1ccccc1 | -5.8% (inactive)
CCOP(=O)(c1ccc(N(C)C)cc1)C(O)c1cc(OC)c(OC)c(OC)c1 (centres undefined) | 5.9% (inactive)
CCOc1ccc(C2CC(=O)NC(SCC(=O)OC)=C2C#N)cc1 (centres undefined) | 5.6% (inactive)
Cc1cc(N2CCN(C(=O)c3ccco3)CC2)n2nc(C)c(-c3ccc(Cl)cc3)c2n1 | 14.2% (inactive)
CCCn1c(NC(=O)c2cccc(S(=O)(=O)N3CCCC3)c2)nc2ccccc21 | 61.9% (active)
CNS(=O)(=O)c1ccc(NC(=O)C(CCSC)NC(N)=O)cc1 (centres undefined) | 0.9% (inactive)
CC(C)c1nnc(NC(=O)CCS(=O)(=O)c2nc(-c3cccs3)cc(C(F)(F)F)n2)s1 | 87% (active)
